Molecular target: T1, TtCas6A H37A (Thermus thermophilus HB8, H37A)
T1 chain: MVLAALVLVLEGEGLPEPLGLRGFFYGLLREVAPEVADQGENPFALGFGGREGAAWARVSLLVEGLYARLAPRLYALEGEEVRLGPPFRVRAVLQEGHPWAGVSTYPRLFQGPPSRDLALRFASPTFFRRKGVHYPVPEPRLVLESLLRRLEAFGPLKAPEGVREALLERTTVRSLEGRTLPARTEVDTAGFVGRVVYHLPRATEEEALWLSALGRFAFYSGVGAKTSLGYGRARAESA
Assay: EMSA; Kd in FIG. 24D only
Details: chain copies: 2 inferred; label: 5'-32P (EMSA); hairpin; ssRNA
Description: FIG. 22 illustrates that TtCas6A and TtCas6B both cleave repeats R1 and R3 and retain their cleaved products. (A) Sequences and predicted secondary structures of T. thermophilus CRISPR repeats. Sites of cleavage are indicated with blue arrows. TtCas6e (TTHB192) cleaves repeat R2, while TtCas6A (TTHA0078) and TtCas6B (TTHB231) both cleave repeats R1 and R3. (B) Cleavage product binding affinities of TtCas6A and TtCas6B enzymes. Maltose binding protein (MBP)-fused TtCas6A or TtCas6B were bound to in 5′-radiolabelled, vitro transcribed R1 and R3 RNAs. Bound and unbound fractions were resolved by electrophoresis on a native polyacrylamide gel and visualized by phosphorimaging. The data for these and all subsequent binding assays were fit with standard binding isotherms (solid line). Error bars on each data point denote standard error of the mean (SEM) from three independent experiments. (C) Experiments to confirm single turnover. RNA cleavage assays were carried out at indicated protein:RNA ratios. RNA cleavage was monitored using denaturing polyacrylamide gel electrophoresis. The data from these and all subsequent endoribonuclease activity assays were fit with single exponential curves to yield first-order rate constants. (Top to bottom: FIG. 22A, SEQ ID NOs: 1, 2, 55).
To test the importance of the stem sequence for substrate RNA recognition by TtCas6A, a series of EMSAs was performed using R1 repeat-derived RNAs that carried single base pair substitutions (C-G→A-U). All mutant RNAs contained the complete 5′ segment and additional two nucleotides downstream of the cleavage site. Compared to the wild-type RNA, substitution of any of the four C-G base pairs in the stem led to about five-fold decrease in affinity (FIG. 24C). This is consistent with the observation that the lower three C-G base pairs are specifically read out by Arg129. The binding defect observed upon mutation of the closing (uppermost) base pair could be due to loss of stability of the stem-loop structure, which is determined by the closing base-pair (Serra et al, 1993). To further investigate the protein determinants of RNA binding, we tested the TtCas6A mutants H37A and R129A and performed binding assays using substrates R1 and R3 (FIG. 24D).

Sequence | binding signal
GUUGCAAACCUCGUUAGCCUCGUAGAGGAUUGAAAC | ~90 fold lower affinity than WT
GUUGCAAGGGAUUGAGCCCCGUAAGGGGAUUGCGAC | ~70 fold lower affinity than WT
